Reference: the supplement of paper PMC8728848
The sample as a whole holds a higher share of the strongest signals than the screen did.

What was measured:
Assay in all cases: glycan array binding signal (z-score within array); higher = stronger binding
Conditions in all cases: glycan notation: IUPAC condensed, linker removed
[1] = target: Fuc(a1-2)Gal(b1-3)GalNAc(b1-4)[Neu5Ac(a2-3)]Gal(b1-4)Glc
In short: (§1)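 Arrays were curated from the Consortium for Functional Glycomics database, 3228 in total, and kept only where the protein sequence was available. Binding is expressed as a within-array Z-score. This score was averaged across arrays of the same protein sequence at different concentrations or buffers and across linkers, and negative values can be read as non-binding.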

[2] = target: Fuc(a1-2)Gal(b1-3)GlcNAc6S
In short: as §1

[3] = target: Fuc(a1-2)Gal(b1-3)[Fuc(a1-4)]GlcNAc
In short: as §1

[4] = target: Fuc(a1-2)Gal(b1-4)GlcNAc(b1-2)[Fuc(a1-2)Gal(b1-4)GlcNAc(b1-4)]Man(a1-3)[Fuc(a1-2)Gal(b1-4)GlcNAc(b1-2)Man(a1-6)]Man(b1-4)GlcNAc(b1-4)GlcNAc
In short: as §1

[5] = target: Fuc(a1-2)Gal(b1-4)GlcNAc(b1-6)GalNAc
In short: as §1

[6] = target: Fuc(a1-2)Gal6S(b1-4)Glc6S
In short: as §1

[7] = target: Fuc(a1-2)[Gal(a1-3)]Gal(b1-4)GlcNAc(b1-2)Man(a1-3)[Fuc(a1-2)[Gal(a1-3)]Gal(b1-4)GlcNAc(b1-2)Man(a1-6)]Man(b1-4)GlcNAc(b1-4)[Fuc(a1-6)]GlcNAc
In short: as §1

[8] = target: Fuc(a1-2)[Gal(a1-3)]Gal(b1-4)GlcNAc(b1-3)[Fuc(a1-2)[Gal(a1-3)]Gal(b1-4)GlcNAc(b1-6)]GalNAc
In short: as §1

[9] = target: Fuc(a1-2)[Gal(a1-3)]Gal(b1-4)GlcNAc(b1-6)GalNAc
In short: as §1

[10] = target: Fuc(a1-2)[Gal(a1-3)]Gal(b1-4)[Fuc(a1-3)]Glc
In short: as §1

[11] = target: Fuc(a1-2)[GalNAc(a1-3)]Gal(b1-3)GlcNAc(b1-3)GalNAc
In short: as §1

[12] = target: Fuc(a1-2)[GalNAc(a1-3)]Gal(b1-4)[Fuc(a1-3)]GlcNAc
In short: as §1

[13] = target: Fuc(a1-2)[GalNAc(a1-3)]Gal(b1-4)[Fuc(a1-3)]GlcNAc(b1-3)GalNAc
In short: as §1

[14] = target: Fuc(a1-3)[Gal(b1-4)]Glc6S
In short: as §1

[15] = target: Fuc(a1-3)[Gal(b1-4)]GlcNAc(b1-2)Man(a1-3)[Fuc(a1-3)[Gal(b1-4)]GlcNAc(b1-2)Man(a1-6)]Man(b1-4)GlcNAc(b1-4)GlcNAc
In short: as §1

[16] = target: Gal(a1-3)Gal
In short: as §1

[17] = target: Gal(a1-3)Gal(b1-3)GlcNAc(b1-6)GalNAc
In short: as §1

[18] = target: Gal(b1-3)GalNAc
In short: as §1

[19] = target: Gal(b1-3)GalNAc(b1-3)Gal(a1-4)Gal(b1-4)Glc
In short: as §1

[20] = target: Gal(b1-3)GalNAc(b1-4)[Neu5Ac(a2-3)]Gal(b1-4)Glc
In short: as §1

[21] = target: Gal(b1-3)GlcNAc(a1-3)Gal(b1-4)GlcNAc
In short: as §1

[22] = target: Gal(b1-3)GlcNAc(b1-3)Gal(b1-4)Glc
In short: as §1

[23] = target: Gal(b1-3)GlcNAc(b1-3)Gal(b1-4)GlcNAc(b1-6)[Gal(b1-3)GlcNAc(b1-3)]Gal(b1-4)Glc
In short: as §1

[24] = target: Gal(b1-3)GlcNAc(b1-3)GalNAc
In short: as §1

[25] = target: Gal(b1-3)[Fuc(a1-4)]GlcNAc(b1-3)Gal(b1-4)[Fuc(a1-3)]GlcNAc
In short: as §1

[26] = target: Gal(b1-4)Glc
In short: as §1

[27] = target: Gal(b1-4)GlcNAc(b1-2)Man(a1-3)[Gal(b1-4)GlcNAc(b1-2)Man(a1-6)]Man(b1-4)GlcNAc(b1-4)GlcNAc
In short: as §1

[28] = target: Gal(b1-4)GlcNAc(b1-2)Man(a1-3)[Gal(b1-4)GlcNAc(b1-2)Man(a1-6)][Gal(b1-4)GlcNAc(b1-4)]Man(b1-4)GlcNAc(b1-4)[Fuc(a1-6)]GlcNAc
In short: as §1

[29] = target: Gal(b1-4)GlcNAc(b1-2)Man(a1-6)Man(b1-4)GlcNAc(b1-4)GlcNAc
In short: as §1

[30] = target: Gal(b1-4)GlcNAc(b1-3)Gal(b1-4)GlcNAc(b1-3)Gal(b1-4)GlcNAc
In short: as §1

[31] = target: Gal(b1-4)GlcNAc(b1-3)Gal(b1-4)GlcNAc(b1-3)Gal(b1-4)GlcNAc(b1-2)Man(a1-3)[Gal(b1-4)GlcNAc(b1-3)Gal(b1-4)GlcNAc(b1-3)Gal(b1-4)GlcNAc(b1-2)Man(a1-6)]Man(b1-4)GlcNAc(b1-4)[Fuc(a1-6)]GlcNAc
In short: as §1

[32] = target: Gal3S(b1-4)Glc
In short: as §1

[33] = target: Gal6S(b1-3)GlcNAc
In short: as §1

[34] = target: GalNAc(a1-3)GalNAc(b1-3)Gal(a1-4)Gal(b1-4)Glc
In short: as §1

[35] = target: GalNAc(b1-4)Gal(b1-4)Glc
In short: as §1

[36] = target: GlcNAc(a1-4)Gal(b1-3)GlcNAc
In short: as §1

[37] = target: GlcNAc(b1-2)[GlcNAc(b1-4)]Man(a1-3)[GlcNAc(b1-2)Man(a1-6)]Man(b1-4)GlcNAc(b1-4)GlcNAc
In short: as §1

[38] = target: GlcNAc(b1-2)[GlcNAc(b1-6)]Man(a1-6)[GlcNAc(b1-2)Man(a1-3)]Man(b1-4)GlcNAc(b1-4)GlcNAc
In short: as §1

[39] = target: GlcNAc(b1-3)Gal(b1-4)GlcNAc(b1-3)Gal(b1-4)GlcNAc(b1-3)Gal(b1-4)GlcNAc(b1-2)[GlcNAc(b1-3)Gal(b1-4)GlcNAc(b1-3)Gal(b1-4)GlcNAc(b1-3)Gal(b1-4)GlcNAc(b1-6)]Man(a1-6)[GlcNAc(b1-3)Gal(b1-4)GlcNAc(b1-3)Gal(b1-4)GlcNAc(b1-3)Gal(b1-4)GlcNAc(b1-2)Man(a1-3)]Man(b1-4)GlcNAc(b1-4)[Fuc(a1-6)]GlcNAc
In short: as §1

[40] = target: GlcNAc(b1-3)[GlcNAc(b1-6)]Gal(b1-4)GlcNAc
In short: as §1

[41] = target: Man(a1-2)Man(a1-3)[Man(a1-2)Man(a1-6)]Man(a1-6)[Man(a1-2)Man(a1-2)Man(a1-3)]Man(b1-4)GlcNAc(b1-4)GlcNAc
In short: as §1

[42] = target: Man(a1-3)[Man(a1-6)]Man(a1-6)[Man(a1-3)]Man
In short: as §1

[43] = target: Man(b1-4)GlcNAc
In short: as §1

[44] = target: Neu5Ac(a2-3)Gal(b1-3)GalNAc6S
In short: as §1

[45] = target: Neu5Ac(a2-3)Gal(b1-3)GlcNAc
In short: as §1

[46] = target: Neu5Ac(a2-3)Gal(b1-3)GlcNAc(b1-3)GalNAc
In short: as §1

[47] = target: Neu5Ac(a2-3)Gal(b1-3)[GlcNAc(b1-6)]GalNAc
In short: as §1

[48] = target: Neu5Ac(a2-3)Gal(b1-4)GlcNAc(b1-2)[Neu5Ac(a2-3)Gal(b1-4)GlcNAc(b1-6)]Man(a1-6)[Neu5Ac(a2-3)Gal(b1-4)GlcNAc(b1-2)Man(a1-3)][GlcNAc(b1-4)]Man(b1-4)GlcNAc(b1-4)GlcNAc
In short: as §1

[49] = target: Neu5Ac(a2-3)Gal(b1-4)GlcNAc(b1-3)Gal(b1-4)GlcNAc(b1-2)Man(a1-3)[Neu5Ac(a2-3)Gal(b1-4)GlcNAc(b1-3)Gal(b1-4)GlcNAc(b1-2)Man(a1-6)]Man(b1-4)GlcNAc(b1-4)GlcNAc
In short: as §1

[50] = target: Neu5Ac(a2-3)Gal(b1-4)GlcNAc(b1-3)Gal(b1-4)GlcNAc(b1-3)[Neu5Ac(a2-3)Gal(b1-4)GlcNAc(b1-3)Gal(b1-4)GlcNAc(b1-6)]GalNAc
In short: as §1

[51] = target: Neu5Ac(a2-3)Gal(b1-4)[Fuc(a1-3)]GlcNAc
In short: as §1

[52] = target: Neu5Ac(a2-3)Gal(b1-4)[Fuc(a1-3)]GlcNAc(b1-3)GalNAc
In short: as §1

[53] = target: Neu5Ac(a2-3)Gal(b1-4)[Fuc(a1-3)]GlcNAc6S
In short: as §1

[54] = target: Neu5Ac(a2-6)Gal(b1-4)GlcNAc(b1-2)[Neu5Ac(a2-6)Gal(b1-4)GlcNAc(b1-4)]Man(a1-3)[GlcNAc(b1-4)][Neu5Ac(a2-6)Gal(b1-4)GlcNAc(b1-4)Man(a1-6)]Man(b1-4)GlcNAc(b1-4)GlcNAc
In short: as §1

[55] = target: Neu5Ac(a2-6)Gal(b1-4)GlcNAc(b1-3)Gal(b1-4)GlcNAc(b1-3)Gal(b1-4)GlcNAc(b1-2)Man(a1-3)[Neu5Ac(a2-6)Gal(b1-4)GlcNAc(b1-3)Gal(b1-4)GlcNAc(b1-3)Gal(b1-4)GlcNAc(b1-2)Man(a1-6)]GalNAc
In short: as §1

[56] = target: Neu5Ac(a2-6)Gal(b1-4)GlcNAc(b1-6)GalNAc
In short: as §1

[57] = target: Neu5Ac(a2-8)Neu5Ac
In short: as §1

[58] = target: Neu5Ac(a2-8)Neu5Ac(a2-3)[GalNAc(b1-4)]Gal(b1-4)Glc
In short: as §1

B1: Pwp5 ND (Candida glabrata) (protein)
chain: MGSSHHHHHHSSGLVPRGSHMASANPVPLTNVCYFPEEYPRQAGFRAITAGLASTILQGSVDELLNYSGLSSLTTQQTTTTTPNFQLPTLPLPTNVYGLTVVPLYLLVQLQGYFVPPVSGQYTFSLENTNDAAIIFFGNPSAFPCGDLSAWPQASADDITVTDGTFPSRTLFLKAGVAYPMRISYYNSLGSGNLAVSFTDPGGTKRTNWNGYIWRYNSCSTCTYT
glycan array binding signal (z-score) [1]: -0.235
glycan array binding signal (z-score) [2]: -0.214
glycan array binding signal (z-score) [3]: 0.311
glycan array binding signal (z-score) [4]: 2.82
glycan array binding signal (z-score) [5]: 3.91
glycan array binding signal (z-score) [6]: 2.41
glycan array binding signal (z-score) [7]: 0.284
glycan array binding signal (z-score) [8]: -0.58
glycan array binding signal (z-score) [9]: 0.176
glycan array binding signal (z-score) [10]: -0.527
glycan array binding signal (z-score) [11]: 0.59
glycan array binding signal (z-score) [12]: -0.827
glycan array binding signal (z-score) [13]: -0.156
glycan array binding signal (z-score) [14]: 3.45
glycan array binding signal (z-score) [15]: 1.55
glycan array binding signal (z-score) [16]: -0.029
glycan array binding signal (z-score) [17]: -0.579
glycan array binding signal (z-score) [18]: -0.212
glycan array binding signal (z-score) [19]: 3.41
glycan array binding signal (z-score) [20]: -0.51
glycan array binding signal (z-score) [21]: -0.125
glycan array binding signal (z-score) [22]: -0.276
glycan array binding signal (z-score) [23]: -0.519
glycan array binding signal (z-score) [24]: -0.596
glycan array binding signal (z-score) [25]: 0.251
glycan array binding signal (z-score) [26]: -0.548
glycan array binding signal (z-score) [27]: -0.247
glycan array binding signal (z-score) [28]: -0.557
glycan array binding signal (z-score) [29]: 0.775
glycan array binding signal (z-score) [30]: -0.555
glycan array binding signal (z-score) [31]: 3.19
glycan array binding signal (z-score) [32]: -0.405
glycan array binding signal (z-score) [33]: -0.366
glycan array binding signal (z-score) [34]: -0.548
glycan array binding signal (z-score) [35]: 0.779
glycan array binding signal (z-score) [36]: -0.557
glycan array binding signal (z-score) [37]: -0.667
glycan array binding signal (z-score) [38]: 3.15
glycan array binding signal (z-score) [39]: 1.57
glycan array binding signal (z-score) [40]: -0.152
glycan array binding signal (z-score) [41]: -0.293
glycan array binding signal (z-score) [42]: 5.77
glycan array binding signal (z-score) [43]: -0.41
glycan array binding signal (z-score) [44]: -0.411
glycan array binding signal (z-score) [45]: 0.287
glycan array binding signal (z-score) [46]: 0.055
glycan array binding signal (z-score) [47]: -0.173
glycan array binding signal (z-score) [48]: 13
glycan array binding signal (z-score) [49]: -0.247
glycan array binding signal (z-score) [50]: 4.41
glycan array binding signal (z-score) [51]: -0.271
glycan array binding signal (z-score) [52]: -0.138
glycan array binding signal (z-score) [53]: 0.989
glycan array binding signal (z-score) [54]: -0.613
glycan array binding signal (z-score) [55]: 3.34
glycan array binding signal (z-score) [56]: 3.96
glycan array binding signal (z-score) [57]: 0.246
glycan array binding signal (z-score) [58]: 0.315
